High-throughput results (PubChem)
Gal4-VP16 FLuc: inhibits Gal4-VP16 luciferase reporter, ROR gamma counter-screen | hit rate 3.5% among 310,000 | Potency, µM (top dose mostly 53.6 µM), most hits filed as inhibitors | Drosophila S2 Gal4-VP16 UAS-luciferase, luminescence, 20 h;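 note: Gal4-VP16 expression switched on by copper sulfate through the metallothionein promoter; nearly all actives have a fitted effect of over 50% in size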
SW480 rerep: DNA re-replication induction in SW480 cells. Potency, µM (doses to about 46.1 µM), most hits filed as activators. AID 624297. hit rate 1.8% among 340,000. SW480 DNA re-replication, Hoechst DNA content imaging, 48 h; note: nearly all actives have a fitted effect of over 55% in size
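Readout is total intensity of Hoechst-stained nuclei, excited at 405 nm and collected at 500-530 nm. Compound treatment lasted 48 hr at 37 C in 5% CO2 before staining.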
MCF10A rerep: DNA re-replication induction in MCF 10a cells; MCF 10A DNA re-replication, Hoechst nuclear intensity, 48 h; Potency, µM (top dose mostly 46.1 µM), usual class: activators; hit rate 2.9% among 350,000; AID 624296; note: nearly all actives have a fitted effect of over 50% in size
RORgamma inh: inhibitors of mouse ROR gamma transcriptional activity. P51450. Drosophila S2 Gal4-RORgamma UAS-luciferase reporter, 20 h. Potency, µM (highest dose often 53.6 µM), actives largely listed as inhibitors. hit rate 5.4% among 310,000. AID 2551; note: nearly all actives have a fitted effect of over 60% in size
Target sequence (P51450 whole entry, looked up, the tested form may be a part): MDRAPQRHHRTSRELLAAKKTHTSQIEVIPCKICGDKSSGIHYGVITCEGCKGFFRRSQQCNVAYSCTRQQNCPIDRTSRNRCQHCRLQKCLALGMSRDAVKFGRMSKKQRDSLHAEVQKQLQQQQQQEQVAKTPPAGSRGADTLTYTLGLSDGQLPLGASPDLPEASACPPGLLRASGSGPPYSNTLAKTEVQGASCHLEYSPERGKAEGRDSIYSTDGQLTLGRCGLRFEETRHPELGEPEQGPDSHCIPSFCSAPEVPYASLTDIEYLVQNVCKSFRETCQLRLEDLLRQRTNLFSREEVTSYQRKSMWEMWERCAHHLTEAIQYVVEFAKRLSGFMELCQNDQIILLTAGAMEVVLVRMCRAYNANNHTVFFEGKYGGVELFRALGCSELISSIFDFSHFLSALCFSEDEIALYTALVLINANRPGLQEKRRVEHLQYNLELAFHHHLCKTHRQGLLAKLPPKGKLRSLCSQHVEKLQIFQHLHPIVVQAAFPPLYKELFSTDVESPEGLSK
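Using a luciferase readout, inhibitors were identified by reduced reporter activity in Drosophila cells coexpressing a copper-inducible Gal4–ROR gamma fusion and UAS-driven Photinus luciferase, incubated 20 hr after 700 uM copper sulfate.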
ELG1 DNA repair: inhibitors of ELG1-dependent DNA repair in HEK293T cells; hit rate 2.3% among 330,000; HEK293T ELG1-luciferase reporter, luminescence, 16 h; DNA damage induced by 5-fluorouridine; Potency, µM (doses to about 46.1 µM), most hits filed as inhibitors; note: nearly all actives have a fitted effect of over 55% in size
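Reporter activity after DNA damage by 5-fluorouridine is monitored. Compound-treated cells incubate 16 hr at 37 °C, then ONE-Glo is added for 30 min before luminescence reading.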
Numbers stand for hits; – = inactive; ? = inconclusive; · = no result given; ! = a repeat was not active; [ ] = another dose, or the depositor's remark. Rows were chosen to be rich in hits. Some 10% of all compounds tested hit in one or more screens of this group. Calls come from the whole dose curve; as a rule, active = well fitted curve in the direction sought with a large enough effect; inconclusive = small, poorly fitted or top-dose-only effect, or another doubt; inactive = no such curve, though single readings can be large; an effect the other way counts as inactive or inconclusive.

SMILES	Gal4-VP16 FLuc	SW480 rerep	MCF10A rerep	RORgamma inh	ELG1 DNA repair
CC[C@@H]1CN2CCc3cc(OC)c(OC)cc3[C@@H]2C[C@@H]1C[C@H]1NCCc2cc(OC)c(OC)cc21	–	·	·	1.1µM	·
O=C1C=CC(=O)C=C1	–	–	–	11µM	–
Cc1cc(C)cc(N2C(=O)NC(=O)/C(=C/c3cccn3-c3ccc(Cl)cc3)C2=O)c1	11µM	–	16µM	32µM	?
CC(=O)c1ccc2c(c1)C1C(Cl)C(Sc3ccccc3[N+](=O)[O-])CC1C(c1ccccc1[N+](=O)[O-])N2 (configuration not stated)	–	–	–	–	4.1µM
COc1cc2c(cc1OC)C(C)NCC2 (configuration not stated)	–	–	–	–	–
CC(=O)CC(c1ccc(O)cc1)c1c(O)c2ccccc2oc1=O (configuration not stated)	–	·	·	–	·
c1cc(CN2CCCC3(CCNCC3)C2)ccn1	–	·	·	–	·
CCCCn1c(-c2nn(C)cc2Cl)n[nH]c1=S	?	–	–	13µM	–
Cc1ccccc1[N+](=O)[O-]	–	–	–	–	–
C[C@@H](NC(=O)[C@@H](N)Cc1ccc(O)cc1)C(=O)NCC(=O)N(C)[C@@H](Cc1ccccc1)C(=O)NCCO	–	·	·	–	·
CC(C)OCCCNC(=O)c1c(N)n(Cc2cccs2)c2nc3ccccc3nc12	16µM	3.7µM	1.8µM	?	16µM
Cn1c(=O)oc2cc(NC(=O)CCl)ccc21	?	?	–	?	?
c1ccc2c(CCNC3CCCCC3)c[nH]c2c1	–	21µM	–	–	–
CC(C)CN1CCC2(CC1)CCN(C(=O)Oc1ccccc1)CC2	–	·	·	–	·
O=C(c1cccc(C(F)(F)F)c1)C1CCCN(Cc2ncc[nH]2)C1 (configuration not stated)	16µM	–	?	–	–
COCCNC(=O)c1c(NC(=O)c2ccc(Br)o2)n(Cc2ccccc2)c2nc3ccccc3nc12	?	?	5.8µM	–	?
c1ccc2c(CCNC3=NCCC3)c[nH]c2c1	–	–	–	–	–
COC(=O)C1=C(c2cccc(OCc3ccccc3)c2)C[C@@H]2CC[C@H]1N2C(=O)NCCOc1ccccc1Cl	·	–	2.1µM	·	–
Cc1cc([N+](=O)[O-])c2ccccc2[n+]1[O-]	3.5µM	15µM	16µM	?	?
COc1ccc(COC(=O)CCNC(=O)c2ccc(Cl)cc2)cc1	·	–	–	·	?
CCCN1[C@@H]2C[C@@H](O)CC[C@@H]2C[C@H]1C(=O)OC	–	·	·	–	·
Cn1c(O)c(C(=O)c2ccccc2)c(=O)n(C)c1=O	–	–	–	–	–
CC(=O)C1CCC2C3CCC4CC(C)(O)CCC4(C)C3CCC12C (configuration not stated)	–	·	·	–	·
CN(C)C1C(=O)C(C(N)=O)=C(O)[C@@]2(O)C(=O)C3=C(O)c4c(O)ccc(Cl)c4[C@](C)(O)C3CC12 (some centres not stated)	–	·	·	–	·
CN(C)c1ccc(C=C2C(=O)NC(=O)NC2=O)cc1	·	–	–	·	·
SMILES	Gal4-VP16 FLuc	SW480 rerep	MCF10A rerep	RORgamma inh	ELG1 DNA repair
CCOP(=S)(OCC)Oc1ncn(-c2ccccc2)n1	?	·	·	–	·
CC12CCC3C(=CCc4cc(O)ccc43)C1CCC2=O (configuration not stated)	–	·	·	–	·
CCn1nc(-c2ccccc2)nc2c(=O)n(C)c(=O)nc1-2	1.3µM	?	1.5µM	0.89µM	?
ClCc1ccccn1	–	·	·	–	·
C=C(C)CCl	–	·	·	–	·
CCC(=NCCC(c1ccccc1)c1ccccc1)c1c(O)n(C)c(=O)n(C)c1=O	–	–	8.2µM	–	?
COCCCn1c(N)c(C(=O)OCCOC)c2nc3ccccc3nc21	–	?	–	–	?
COc1ccc(-c2c3c(nc4sc5c(Cl)nc(C)nc5c24)CCC3)cc1	–	–	?	–	–
COC(=O)C1=C(C(=O)OC)SC2(S1)C(C(=O)OC)=C(C(=O)OC)Sc1c2ssc1=O	·	1µM	?	·	·
CCCc1cc(=O)oc2c3c(cc(OCC(=O)N4CCC[C@H]4C(=O)O)c12)OC(C)(C)CC3	–	–	–	–	?
CN(C)c1ccc(/C=C/[N+](=O)[O-])cc1	13µM	?	–	11µM	?
CN(C)c1c([N+](=O)[O-])cc(N2C(=O)C=CC2=O)cc1[N+](=O)[O-]	·	16µM	13µM	·	·
c1ccc(-c2cc3c(nc2-c2ccccc2)CCNC3)cc1	–[10 µM]	·	·	–[10 µM]	·
CC1O[C@@H](O[C@@H]2C(O)C[C@H](O[C@@H]3C(O)C[C@@H](OC4CC[C@@]5(C)C6CC[C@]7(C)C(C8=CC(=O)OC8)CC[C@@]7(O)C6CC[C@@H]5C4)OC3C)OC2C)CC(O)[C@H]1O (some centres not stated)	–	·	·	3.2µM	·
CCCCn1nc(C)c(C(=O)O)c1Cl	–	–	–	–	–
CC(C)NC(=O)C(C)N1CCN(S(=O)(=O)c2ccc3ccccc3c2)CC1 (configuration not stated)	–	–	–	–	?
COC(=O)[C@]1(C)CC[C@@]2(C)CC[C@@]3(C)C4=CC=C5C(=CC(=O)C(O)=C5C)[C@@]4(C)CC[C@@]3(C)C2C1 (some centres not stated)	3.5µM	·	·	4µM	·
COC(=O)[C@H]1[C@H](c2ccccc2)C(=O)[C@@]2(O)c3ccccc3O[C@@]12c1ccccc1	–[10 µM]	·	·	–[10 µM]	·
CCC(=Nc1ccc2c(c1)CCC2)c1c(O)n(C)c(=O)n(C)c1=O	–	–	–	?	?
CCCCCOC(=O)c1ccccc1C(=O)OCCCCC	–	·	·	–	·
COc1ccc2c(c1)C(NC(C)=O)CCc1cc(OC)c(OC)c(OC)c1-2 (configuration not stated)	·	0.058µM	?	·	·
COc1cccc(OC)c1CN1CCCC(C(=O)c2cccc(Cl)c2)C1 (configuration not stated)	–	–	–	–	–
CC(=O)OCC(N)C(=O)c1ccccc1 (configuration not stated)	–	·	·	–	·
CCON=O	–	0.94µM	–	–	·
COC(=O)C1=C(c2cccc(OCc3ccccc3)c2)C[C@@H]2CC[C@H]1N2C(=O)NCCOc1ccccc1	·	–	13µM	·	–
N[C@@H](Cc1cc(Br)c(O)c(Br)c1)C(=O)O	–	–	18µM	–	–
COC(=O)C1=C(c2ccc(F)cc2OCc2ccccc2)C[C@@H]2CC[C@H]1N2C(=O)NCc1ccc(F)cc1	·	0.52µM	?	·	?
C[n+]1c2cc(N)ccc2cc2ccc(N)cc21	7.1µM	–	–	?	·
C=CCNC(=O)c1c(N)n(CCN2CCOCC2)c2nc3ccccc3nc12	–	–	5.8µM	–	–
CC(C)CCn1c(N)c(C(=O)NCc2cccs2)c2nc3ccccc3nc21	–	5.8µM	1.5µM	–	6.5µM
